Bioassay records from PubChem BioAssay.
ALOX12 inhib = 12-hLO (ALOX12) enzyme inhibition; purified 12-hLO, xylenol orange hydroperoxide absorbance; Potency, µM (highest dose often 57.1 µM), for inactives: top-dose activity change, negative = inhibition, usual class: inhibitors; 150,000 tested, 0.12% active; AID 1452; active means well fitted inhibition curve with a large enough effect; inconclusive means small, poorly fitted or top-dose-only effect; further: potency means the concentration at half of the fitted maximal effect; nearly all actives have a fitted effect of over 55% in size
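150 nM 12hLO, 25 mM Hepes pH 7.0 + 0.01% Triton X-100; cpd preinc 15 min RT; 40 uM arachidonic acid, 30 min RT; Fe-XO 30 min; A573/A405 ratio as read-out.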
PNC assembly inh = inhibitors of perinucleolar compartment assembly; PC3M PTB-GFP, PNC prevalence imaging, 16 h; stronger effect = lower value; activity change (PNC), negative = inhibition, % at 10 µM; 140,000 tested, 3.1% active; AID 2417;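 active means readout at or below -70, meaning at least 70% loss of cells showing the perinucleolar compartment, a nuclear body marking cancer cells; inconclusive means readout between -30 and a set limit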;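 further: plate controls were DMSO wells for no effect and camptothecin positive control wells for full effect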
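Compounds are pinned in duplicate onto adhered PC3M cells stably expressing GFP-tagged PTB and incubated 16 h at 37 C. Cells are then fixed, nuclei stained with Hoechst, and PNC-positive cells counted.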
HPGD block = inhibitors of human 15-hydroxyprostaglandin dehydrogenase (HPGD); P15428; purified HPGD, NADH fluorescence kinetic, PGE2 substrate; Potency, µM, inactives show top-dose activity change, negative = inhibition, usual class: inhibitors; 150,000 tested, 4.3% active; further: potency means the concentration at half of the fitted maximal effect
Target sequence (P15428 whole entry, looked up): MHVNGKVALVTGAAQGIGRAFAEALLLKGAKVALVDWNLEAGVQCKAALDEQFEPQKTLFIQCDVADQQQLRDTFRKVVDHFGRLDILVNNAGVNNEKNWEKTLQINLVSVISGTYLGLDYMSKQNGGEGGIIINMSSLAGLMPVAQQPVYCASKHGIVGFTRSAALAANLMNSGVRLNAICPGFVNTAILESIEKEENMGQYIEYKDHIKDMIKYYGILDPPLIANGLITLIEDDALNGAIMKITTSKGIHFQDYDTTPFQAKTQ
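NADH formation kinetics: reaction with 30 uM PGE2 and 1 mM NAD+ (final), 20 nM enzyme, Tris-HCl pH 8 with Tween 20, after 15 min compound preincubation at room temperature. Fluorescence change, last versus first of five reads.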
ALDH1A1 inh = ALDH1A1 (human) enzyme inhibition; P00352; Purified ALDH1A1, NADH fluorescence, propionaldehyde substrate; Potency, µM (titrated, usually from 75.3 µM), for inactives: top-dose activity, negative = inhibition, hits mostly inhibitors; 220,000 tested, 7.3% active;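 further: potency means the concentration at half of the fitted maximal effect; plate controls were no enzyme wells and a reference inhibitor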
Lamin A splicing = modulators of lamin A splicing; 200,000 tested, 0.01% active; HeLa LMNA splicing GFP/RFP minigene ratio, 48 h; Potency, µM (top dose mostly 46.1 µM), for the others: top-dose ratio change, negative = inhibition, most hits filed as inhibitors; active means well fitted inhibition curve with a large enough effect in the signal ratio, with a control signal flat, not every such curve was filed as active; inconclusive means small, poorly fitted or top-dose-only effect, or effect the other way, or a change in a side signal; the % refers to the signal ratio; further: potency means the concentration at half of the fitted maximal effect
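S3 HeLa stable clones carrying a lamin A-EGFP splicing minigene plus DsRed2 were seeded at 600 cells/well in Opti-MEM with 2% FBS, pin-dosed and incubated 48 h at 37°C. Acumen cytometry (488 nm) gave the GFP/RFP total-intensity ratio.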
The depositor's hits bear a star; ? = inconclusive; nt = no result shown; [ ] = another dose, or the depositor's remark. Shown are actives, neighbours in structure and some others; about 10% of the full set was active somewhere. Unless noted, the call rests on the fitted dose curve; in most records, active means well fitted inhibition curve with a large enough effect (not every such curve was filed as active); inconclusive means small, poorly fitted or top-dose-only effect, or another doubt; inactive means no such curve, though single readings can be large or run the other way. Unless noted, on the % scale 0 is the no-effect control and ±100 the full control effect.

SMILES	ALOX12 inhib	PNC assembly inh	HPGD block	ALDH1A1 inh	Lamin A splicing
O=C(CCc1nc2ccccc2c(=O)[nH]1)OCC(=O)N1CCN(S(=O)(=O)c2ccccc2)CC1	0%	42	3%	-3%	6%
O=c1[nH]c(-c2cccnc2)nc2ccccc12	-1%	?	18µM*	12%	-1%
COc1ccc(NC(=O)N2CC3(CCN(S(=O)(=O)c4ccccc4)CC3)C2)cc1	0%	nt	-1%	4%	nt
O=C(/C=C/c1ccccc1)/C=C/c1ccccc1	2%	?	-22%	32µM*	?
COc1cccc(/C=C(/C#N)c2ccc(F)cc2)c1OCc1cccc(C(=O)O)c1	2%	-7	?	13µM*	?
CCOC(=O)c1ccoc1CSCc1ccc(C(=O)OC)o1	-7%	?	-18%	25µM*	-3%
O=c1c2ccccc2c(C=NC2CCS(=O)(=O)C2)c(O)n1-c1ccccc1 (centres undefined)	-6%	-25	-11%	18µM*	6%
COc1ccc(OC)c(/C=C2\S/C(=N/NC(=O)c3ccc4ccccc4c3)NC2=O)c1	1%	23	4µM*	?	-19%
Cc1ccc(Cl)cc1N1CCN(C(=O)C2CCN(S(=O)(=O)c3ccc4c(c3)oc(=O)n4C)CC2)CC1	nt	nt	nt	nt	0%[46 µM]
N#CCC(=O)Nc1sc2c(c1C(N)=O)CCCC2	-8%	25	-5%	?	?
COc1ccc(CNC(=O)C2CC(=O)N(c3ccc(OCC(=O)N4CCCCC4)cc3)C2)cc1 (centres undefined)	4%	-2	14µM*	?	-5%
COc1cc(C=O)ccc1OCCCOc1ccccc1[N+](=O)[O-]	-7%	-26	20µM*	-15%	?
O=C(COc1ccc(F)cc1)OCc1cc(=O)n2nc(C3CC3)sc2n1	nt	nt	nt	nt	-18%[46 µM]
CCOc1ccc(NC(=O)Nc2cccnc2)cc1	nt	nt	nt	2%	nt
C/C(CC(=O)Nc1ccc(Cl)c(Cl)c1)=N\NC(=O)C(=O)N1CCCCC1	nt	nt	nt	0%	7%[46 µM]
O=C(O)CCC(=O)CCC(=O)c1ccccc1	2%	46	-6%	?	-5%
COC(=O)c1ccc(CS(=O)(=O)c2ccccc2C)o1	?	10	-13%	2.2µM*	5%
Cc1nnc(SCC(=O)NNC(=O)c2ccccc2)n1-c1ccccc1	2%	-84*	-4%	0%	-8%
Cc1cc(C)nc(SCc2cc(=O)c(OC(=O)c3cccc([N+](=O)[O-])c3)co2)n1	-10%	-5	-4%	0.056µM*	-4%
CCCCC[C@H](O)/C=C/C=C\C=C\[C@@H](O)C/C=C\CCCC(=O)O	1%	nt	-16%	-3%	nt
CCN(CC)C(=S)NC(=O)Cc1ccccc1	nt	nt	nt	5%	nt
COc1ccc(-c2nnc(SCCC(=O)O)n2-c2ccccc2)cc1	-2%	-2	32µM*	?	5%
O=S(=O)(N/N=C/c1cccc(OC2CSC2)c1)c1ccccc1	-3%	-112*	-7%	-1%	-6%
CC(C)(C)N1C(=O)[C@H]2[C@@H]3[C@H](O)[C@H](O)CC(=O)[C@H]3CC[C@H]2C1=O	nt	nt	nt	7%[13.5 µM]	nt
O=C(COC(=O)c1cc(-c2ccco2)nc2ccccc12)NCc1ccc2c(c1)OCO2	-7%	-100*	?	?	-10%
SMILES	ALOX12 inhib	PNC assembly inh	HPGD block	ALDH1A1 inh	Lamin A splicing
COc1ccc(S(=O)(=O)Nc2ccccc2C)cc1C(=O)N1CCOCC1	nt	nt	nt	10µM*	-19%[46 µM]
Cc1cccc(NC(=S)N(CCN(C)C)Cc2cc3cc(C)cc(C)c3[nH]c2=O)c1	-5%	3	-7%	3%	0%
CCCCSc1nnc(NC(=O)CCc2ccccc2)s1	3%	-81*	-8%	-1%	-5%
Cc1ccc(S(=O)(=O)Nc2cccc(CP(=O)(c3ccccc3)c3ccccc3)c2)cc1	nt	nt	nt	24µM*	nt
CC1CCN(C(c2ccccc2)c2sc3nc(-c4ccco4)nn3c2O)CC1 (centres undefined)	nt	nt	nt	nt	2%[46 µM]
CCn1nnnc1SCC(=O)c1cc(Cl)ccc1OC	nt	nt	nt	?	13%[46 µM]
CCOC(=O)c1ccc(NS(=O)(=O)c2cc(-c3nnnn3C(C)C)ccc2OC)cc1	0%	1	-22%	2.8µM*	?
COC(=O)N1CCC[C@@]2(CCN(C(=O)Nc3cccc(F)c3)C2)C1	3%	nt	0%	6%	nt
Cc1cc(C)c(NC(=O)CN2c3ccccc3S(=O)(=O)c3ccccc32)c(C)c1	nt	nt	nt	nt	16%[46 µM]
CCN1C(=O)c2cccc3c(S(=O)(=O)Nc4ccc(OC)cc4OC)ccc1c23	-8%	-21	-7%	11µM*	?
CCCOC(=O)c1c(NC(=O)C2CCCO2)sc(C(=O)OC)c1C (centres undefined)	-3%	0	10µM*	2µM*	7%
CCOC(=O)CCCNC(=O)N1CCc2nc(-c3ccccc3)c3c(c2C1)CO[C@@H](C)C3	1%[11.4 µM]	nt	-1%	4%[13.5 µM]	-9%[9.22 µM]
COc1ccccc1/C=C/C1(C(=O)NC2CCCC2)CC(=O)N1c1ccc(C)cc1 (centres undefined)	-2%	?	-8%	?	-18%
COc1ccc(/C=C\C(=O)Nc2ccccc2C(=O)O)cc1OC	-4%	nt	?	?	nt
COc1cc(-c2nnc(SCc3cc(=O)oc4cc(C)ccc34)o2)cc(OC)c1OC	-18%	6	?	6.3µM*	?
Cn1cccc1C(=O)N1CCC2(CC1)CN(C(=O)Nc1ccccc1)C2	-2%	nt	-6%	4%	nt
Cc1cccc(N=Nc2c(C)[nH]n(C(N)=S)c2=O)c1C	nt	nt	nt	18µM*	nt
Cc1nnc(SCc2cc(=O)n3c(C)cccc3n2)s1	nt	nt	nt	nt	7%[46 µM]
O=C(NCCCCc1ccccc1)c1ccc(Br)o1	4%	56	14µM*	-2%	3%
Cc1cc(=S)[nH]c2ccccc12	-28%	16	14µM*	?	9%
Cc1ccc2cc(CCNC(=O)c3ccc(Br)o3)c(=O)[nH]c2c1	-7%	37	28µM*	?	-1%
CCn1c2ccccc2c2nnc(SCC(=O)Nc3c(C)n(C)n(-c4ccccc4)c3=O)nc21	-10%	-21	-9%	-6%	?
CC(C)C[C@@H](C=O)NC(=O)[C@H](CC(C)C)NC(=O)[C@H](CC(C)C)NC(=O)OCc1ccccc1	nt	nt	nt	14µM*	nt
C/C=C/COc1nc2c(c(=O)n(C)c(=O)n2C)n1C	2%	-100*	-10%	3%	-5%
O=C(Nc1cccc(NC(=O)c2ccccc2[N+](=O)[O-])n1)c1ccccc1[N+](=O)[O-]	-5%	16	-10%	-17%	15%
NCCCCC(N)C(=O)NC(Cc1ccc(O)cc1)C(=O)NC(CCCCN)C(=O)O (centres undefined)	-3%	nt	-19%	-8%	-5%
COc1cccc(N2CCN(C3CC(=O)N(c4ccc(F)c(Cl)c4)C3=O)CC2)c1 (centres undefined)	-7%	-9	-28%	3.5µM*	1%
CC(=O)Nc1ccc(OCCC[n+]2ccccc2)cc1	nt	nt	nt	2.5µM*	17%[46 µM]
CCOC(=O)C1CCCN(C(=O)Cn2sc3nc(C)cc(C)c3c2=O)C1 (centres undefined)	-8%	?	?	?	10%
C/C(=N\Nc1nc2ccccc2s1)c1cccs1	13µM*	-5	14µM*	5%	?
